Here are results for 3 compounds from PubChem BioAssay AID743343 (Broad Institute, 2014).

Entries with a potency or affinity are not part of this list. The source made the active and inactive calls. The rule behind the calls is not given here.

This experiment deals with Drosophila melanogaster bursicon receptor LGR2 (rickets). Kind of experiment: LGR2 antagonists, dose response, cell-based, HEK293, CRE-luciferase reporter, cherry pick, set 2 (AID 743343). As to conditions: bursicon-induced cAMP antagonist; series mostly up to 35 µM; activity change, negative = inhibition: at the top concentration. A general note: A reporter such as luciferase makes a cellular process visible.
With `O=c1c2ccccc2nc(/C=C/c2ccc([N+](=O)[O-])o2)n1-c1ccc(O)cc1`, the “activity change, negative = inhibition” value is 13.4% (inactive).
As for `O=C(O)c1nn(Cc2ccc(Cl)cc2Cl)c2ccccc12`, the “activity change, negative = inhibition” value was -2.47% (inactive).
For the compound `Cc1ccc2c(c1)C1CN(C)CCC1N2C(=O)c1cn(-c2ccccc2)nc1-c1ccccc1` (stereo not drawn), the “activity change, negative = inhibition” value is -34.1% (inactive).
